Among all 69,000 compounds or so, about 8,600 (12%) showed an effect of 50% or more. The full list was thinned out, with strong results kept by preference.
Each compound was assayed on Plasmodium berghei (assay: Screen against P. berghei liver stage (PbLuc), transformed with Luciferase, at 10uM). Conditions: tested at 10 uM.
Assay type: functional, HepG2

Row | SMILES | INHIBITION [%]
1 | COc1ccc(CNC(=O)c2ccoc2CN2CCNC(=O)C2)cc1 | 29.3
2 | CCn1nc(C)c(NC(=O)CCn2ncc3cc(C)ccc32)c1C | 50.7
3 | COCC(C)N(C)C(=O)NC1CCN(c2ncccn2)CC1 (stereo not given) | 52.2
4 | O=C1CC(NCc2ccccn2)CN1CCc1ccc(F)cc1 (stereo not given) | 17.8
5 | CN(C)S(=O)(=O)c1csc(C(=O)N2CCC(C(N)=O)CC2)c1 | 60.1
6 | Cc1cc(NC(=O)C(C)Cn2cc(Br)cn2)no1 (stereo not given) | 67.1
7 | Cc1cc(C(=O)N2CCC3(CC2)CC(c2cccnc2)C(=O)N3)no1 (stereo not given) | -31.3
8 | CCC(=O)N1CCCN(c2cncc(-n3nc(C)cc3C)n2)CC1 | 13.2
9 | CC(C)C(=O)NC(Cc1cc(N(C)C)nc(C2CC2)n1)c1ccccc1 (stereo not given) | 45.9
10 | c1ncn(CC2CN(Cc3nc(C4CC4)no3)CCO2)n1 (stereo not given) | -7.31
11 | O=C(NCc1cncc2c1CCN(CC1CCOC1)C2)c1ccco1 (stereo not given) | -46
12 | CC(C)c1noc(-c2ccc(N(C)C3CCOCC3)nc2)n1 | -61.1
13 | COCCc1ncc(-c2c(C#N)c(N)nc3c2CCc2[nH]ccc2-3)cn1 | 27.9
14 | Cc1cc(NC(=O)CN2CCN(c3nc(C)cs3)C(C)C2)on1 (stereo not given) | -1.12
15 | COCCOc1ccc(CNc2nc3ccccc3o2)cn1 | -11.5
16 | CCC(=O)NCC(=O)NCC1(O)CCC(C(C)(C)C)CC1 (stereo not given) | 38.3
17 | CN(Cc1ccccc1)C(=O)CCN1C[C@H](C2CC2)[C@@H](N(C)C)C1 | 14.9
18 | Cc1cnn(C2CCCN(C(=O)CCc3cscn3)C2)c1 (stereo not given) | 33.7
19 | CN1CCN(CCO)C(=O)C12CCN(c1nccs1)CC2 | 23.1
20 | CCc1nc(C)c(C(=O)NCCN2CCC(C)CC2)s1 | 15.6
21 | CC(C)CN1CCc2[nH]cnc2C12CCN(C(=O)c1ccccn1)CC2 | 55
22 | Cc1cccc(C2(CNC(=O)c3ccnc(N(C)C)c3)CCOCC2)c1 | 13.5
23 | O=C1CC2(CCSC2)C(=O)N1Cc1ncc(-c2cccc(F)c2)o1 (stereo not given) | -26.8
24 | Cn1cc(C2=NOC(C(=O)NC3(c4ccccc4)CCCC3)C2)cn1 (stereo not given) | -6.975

Row | SMILES | INHIBITION [%]
25 | NC(=O)c1ccc(NC(=O)Cn2cc(I)cn2)cc1 | 40
26 | OCc1ccc(CN2CCC(n3cc(C4CCCCC4)nn3)CC2)o1 | 48.8
27 | O=C(NCC(O)Cc1ccccc1)c1ccc2[nH]c(=O)[nH]c2c1 (stereo not given) | 43.9
28 | O=C(NCc1ccc(CN2CCCC2)cc1)NCc1ccon1 | 20.4
29 | CC(=O)c1ccccc1-c1cc(C(=O)O)cc(S(=O)(=O)NC(C)C)c1 | -9.2
30 | CCOc1ccnc(N2CCN(C(=O)c3cc[nH]n3)CC2)n1 | -1.14
31 | CC(C)n1ncc2c1NC(=O)CC21C(=O)Nc2c(Cl)cc(Cl)cc21 (stereo not given) | -35.5
32 | CN(Cc1cccc(C#N)c1)c1ncc(C(N)=O)cc1Cl | 66.3
33 | CS(=O)(=O)CCC(=O)Nc1ccsc1 | -120
34 | COc1ccccc1-c1noc(CNc2ccc(F)cc2OCCO)n1 | 13.7
35 | Cc1ccccc1OCCN1CCN(Cc2cnn(CCO)c2)CC1 | 30.45
36 | CCS(=O)(=O)N1CCc2ccc(NC(=O)Nc3cccc(SC)c3)cc21 | 88.4
37 | Cc1cc(C(=O)N2CCCC3(CNC(=O)O3)C2)c2c(C)nn(C)c2n1 (stereo not given) | 54.1
38 | Cc1cc2n(n1)CCN(c1nc(N)nc3c1CCNCC3)C2 | 12.1
39 | CC(C)C(=O)N1CCCC2(C1)CN(c1nncs1)CCO2 (stereo not given) | 30.3
40 | c1csc(-c2noc(CNCCn3cccn3)n2)c1 | 18.2
41 | c1cncc(CN2CCc3ncnc(NCCc4c[nH]cn4)c3CC2)c1 | 38.3
42 | O=S(=O)(NCc1ccnc(-n2ccnc2)c1)c1cncc(F)c1 | 2.93
43 | Cc1n[nH]c(C2CN(CCc3cccs3)CCO2)n1 (stereo not given) | 35.3
44 | Cc1noc([C@@H]2C[C@H]3CN(C(=O)C4CCN(C)CC4)C[C@H]3O2)n1 | 28.7
45 | CCS(=O)(=O)N1CCN(C(=O)C(C)C)CC2(CC(=O)N(C)C2)C1 (stereo not given) | 45.8
46 | COc1cccc(CCC(=O)N2CCC[C@@H](N)[C@@H]2c2ccccc2F)c1 | 14.4
47 | O=C(N[C@@H]1CC[C@@H](N2CCOCC2)[C@@H]1O)c1cnn2cccnc12 | 38.8
48 | c1cnc(-c2noc(C3CN(Cc4ccc5c(c4)CCO5)C3)n2)cn1 | 58.5

Row | SMILES | INHIBITION [%]
49 | Cc1nc(-c2cc(C(=O)N3CCCN(C)CC3)c3ccccn23)cn1C | 21.7
50 | Nc1nc2c(c(NCc3nccs3)n1)CCN(CC1CCCC1)CC2 | 76.6
51 | Cn1c(CN2CCOC(Cn3cncn3)C2)nc2ccccc21 (stereo not given) | -4.93
52 | CN(CC(=O)N1CCOCC(CO)C1)Cc1ccc(F)cc1 (stereo not given) | -12.1
53 | Cc1nc(S(=O)(=O)N2CCCCc3ccccc32)cn1C | -49.3
54 | CC(NCc1ccco1)c1nnc2n1CCCC2 (stereo not given) | 52.9
55 | CN1CCc2c(C#N)c(NCC3CCCO3)n3cnnc3c2C1 (stereo not given) | -1.45
56 | Cc1ccc(CN(C)C(=O)CN2CCCCC2Cn2cncn2)o1 (stereo not given) | 40.5
57 | CC(C)n1ccc(C(=O)N2CCCC(n3cncn3)C2)n1 (stereo not given) | 31.9
58 | COCCN1CCO[C@@H]2CN(Cc3sccc3C)C[C@@H]2C1 | 24.6
59 | N#Cc1cccc(OCCN2CCCC2C(=O)N2CCSCC2)c1 (stereo not given) | 55.3
60 | Nc1cc(-c2c[nH]nc2C2CCN(C(=O)C3CCCC3)C2)ccn1 (stereo not given) | 31.75
61 | CC(C)N1CCn2c(COCC3CCOCC3)cnc2C1C (stereo not given) | 39.4
62 | CCc1cccc2c(CC(=O)N(C)CCN(C)C)c(C)[nH]c12 | 47.9
63 | CNC(=O)c1cc2c(nc1NCC(C)C)CCN(S(=O)(=O)N(C)C)CC2 | -23.4
64 | COCCN(C(=O)c1ccccn1)c1nc2c(s1)CCc1c-2cnn1C | 59.3
65 | Cc1csc(C2CCCN(C(=O)c3cccc4c3OCO4)C2)n1 (stereo not given) | 27.6
66 | Cc1ccc(NC(=O)Cn2cc(I)cn2)cc1C | 66.5
67 | Cc1nc(CN2CCCC2c2ccsc2)nc2ccccc12 (stereo not given) | 53.8
68 | CC(C)(C)NC[C@@H]1CCC[C@@H]2CN(Cc3csnn3)C[C@@H]21 | -39.2
69 | CN(C)C(=O)N1C[C@H](Oc2ccccn2)[C@H]2OCCC[C@H]21 | -6.32
70 | CCc1nnc2n1CCN(C(=O)c1ccc3[nH]nnc3c1)C2 | -1.85

Source: ChEMBL document CHEMBL4513216, “Probing the Open Global Health Chemical Diversity Library for Multistage-Active Starting Points for Next-Generation Antimalarials” (ACS Infect Dis, 2020)
